PubChem BioAssay (NCI)
About 83,000 compounds went through this panel and 20% of them were active in at least one assay; those are over-represented in the sample as a whole.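 In brief: 96-well plates, 48 h treatment, single concentration, percent growth endpoint.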 A number with no mark means an inactive call. Calls of active or inactive are those of the source.

system: U251 CNS; assay: NCI-60 one-dose screen, 48 h (100 = growth as untreated, 0 = no growth, -100 = all killed); details: 10 µM unless noted
Procedure: Growth inhibition of the U251 human tumor cell line is measured as a screen for anti-cancer activity. Cells are grown in 96 well plates and exposed to the test compound for 48 hours. Compounds are tested at a single concentration, which is 10^-5 M for most compounds. The reported endpoint is percent growth (GI% or GIPRCNT), where numbers from 0 - 100% represent growth inhibition, and numbers from -100% - 0 represent cell death. For example, a value of 40 represents 60% growth inhibition. A value of 0 means no net growth occurred over the course of the experiment. A value of -40 indicates 40% of cells at the beginning of the experiment died by the end of the experiment. A value of -100 means all cells are dead at the end of the experiment.
NCI-60 Human Tumor Cell Lines Screen was performed using the standard one-dose NCI protocol, which is described in more detail at https://dtp.cancer.gov/discovery_development/nci-60/default.htm.
Compounds with GIPRCNT values below 10 were considered active. Activity score was based on GIPRCNT using the following formula: […]
Score is 0 for GIPRCNT values of 100 or above, 50 for GIPRCNT values of 0, and 100 for GIPRCNT values of -100.

| SMILES | growth |
| --- | --- |
| CCN1CCCC(Nc2cc(C)nc(/N=C(/N)Nc3ccc(Cl)c(Cl)c3)n2)C1 (stereo not given) | -82.4% (active) |
| OC(c1cc2ccc(C(F)(F)F)cc2c2cc(C(F)(F)F)ccc12)C1CCCCN1 (stereo not given) | -100% (active) |
| COc1ccc(/C=C2/C(=O)ON=C2C)cc1 | 98.6% |
| O=[N+]([O-])CC(O)c1ccccc1 (stereo not given) | 98.7% |
| CCCCCCCCC(=O)OCCCC(CCC(CCC1CCCO1)OC(=O)CCCCCCCC)OC(=O)CCCCCCCC (stereo not given) | 106% |
| O=[N+]([O-])c1ccc(N2CCN(Cc3ccccc3)CC2)c2c1no[n+]2[O-] | -47.8% (active) |
| O=C1C=CC(=O)N1C1CCCCCCCCCCC1 | 91.6% |
| O=C(c1ccccc1)C(Br)C(Br)c1ccccc1 (stereo not given) | 68.6% |
| NNc1ccc(Cl)cc1Cl | 76.4% |
| OC(Cc1cc(CC(O)(C(F)(F)F)C(F)(F)F)nc(CC(O)(C(F)(F)F)C(F)(F)F)c1)(C(F)(F)F)C(F)(F)F | -60.2% (active) |
| Nc1ccc(-c2ccc(N)c(S(=O)(=O)O)c2)cc1S(=O)(=O)O | 115% |
| CC(C)(C)CC(C)(C)c1ccc(OCCOCCSC(=N)N)cc1 | 35.9% |
| CCOC(=O)c1cc(CC)sc1NC(=O)CC(C)=O | 34.7% |
| COc1cccc2c1C(=O)c1c(O)c3c(c(O)c1C2=O)C[C@@](O)(C(=O)CO)C[C@@H]3OC1CC(OC(C)=O)C(OC(C)=O)C(C)O1 (stereo not given in full) | -42.9% (active) |
| COC(=O)Nc1nc2ccc(C3(c4ccc(F)cc4)OCCO3)cc2[nH]1 | 13.9% |
| N#CC(I)CS(=O)(=O)c1ccccc1 (stereo not given) | 91.2% |
| CCc1cccc(CC)c1N1C(=O)C=CC1=O | 100% |
| CC1=CC(=NC(=O)CBr)C=C/C1=N\S(=O)(=O)c1ccccc1 | 67.3% |
| COc1cc(NCc2ccc3nc(N)nc(N)c3c2C)cc(OC)c1OC (tested in a mixture with another compound) | 31.2% |
| Cc1nn(CCO)c(C)c1N=[N+]([O-])c1c(C)nn(CCO)c1C | 69.6% |

| SMILES | growth |
| --- | --- |
| CCOc1cc(F)c([N+](=O)[O-])cc1[N+](=O)[O-] | 29.6% |
| O=C1c2ccccc2C(=O)c2c(O)c(Cl)cc(O)c21 | 38% |
| COc1cc(-c2ccc(-[n+]3nc(-c4ccc([N+](=O)[O-])cc4)nn3-c3ccc([N+](=O)[O-])cc3)c(OC)c2)ccc1-[n+]1nc(-c2ccc([N+](=O)[O-])cc2)nn1-c1ccc([N+](=O)[O-])cc1 | 43.9% |
| Clc1ccc(Cc2nc3ccccc3s2)cc1 | 79.4% |
| c1ccc(C2NCCNC2c2ccccc2)cc1 (stereo not given) | 107% |
| O=[N+]([O-])c1ccc(C(Br)c2ccc([N+](=O)[O-])cc2)cc1 | 88.6% |
| O=C(OC12CC3CC(CC(C3)C1)C2)c1ccc(NCc2cc(O)ccc2O)cc1 | -64.5% (active) |
| CCCCCCCCCCCC[n+]1ccccc1 (tested in a mixture with another compound) | -24.1% (active) |
| O=C1c2ccccc2Cc2cccc(Cl)c21 | 101% |
| CCOC(=O)C1=NN(c2ccccc2)C(=O)/C1=C\N1C(=O)/C(=C/c2cccc(O)c2)SC1=S | 89% |
| Cc1cc(C(N)=O)cc(C)c1C(=O)OCCCl | 96.9% |
| OC(CSc1ccccc1)CN1CCN(c2ccc(Cl)cc2)CC1 (stereo not given) | 95.2% |
| NC(=S)N/N=C/c1ncccc1O | 25.4% |
| Cn1c(-c2ccccc2)c(/C=C/C2=[N+](C)c3ccccc3C2(C)C)c2ccccc21 | 8.73% (active) |
| CC(C)N=C(N)/N=C(\N)Nc1ccc2ccc3ccccc3c2c1 | -67.9% (active) |
| CC1C(c2ccccc2)OCCN1C(=S)Nc1ccc(S(=O)(=O)N2CCCCC2)cc1 (stereo not given) | 93% |
| Cc1cc(Br)c2nsnc2c1[N+](=O)[O-] | 36.9% |
| COc1ccc(NC(=O)/C(=C/N2C(=O)/C(=C/c3ccc(OC)c(OC)c3)NC2=S)C(C)=O)cc1 | 57.3% |
| COc1cc(/C=C/c2ccnc3ccccc23)cc(OC)c1OC | 33.2% |
| CCCCCCC1N=C(N)N=C(N)N1c1cccc(Cl)c1 (stereo not given) | 33.6% |
